Assay results from PubChem BioAssay (NCATS).
Inconclusive results are not listed. Calls of active or inactive are those of the source. Calls come from the whole dose curve; as a rule, active = well fitted curve in the direction sought with a large enough effect; inconclusive = small, poorly fitted or top-dose-only effect, or another doubt; inactive = no such curve, though single readings can be large; an effect the other way counts as inactive or inconclusive.

What was measured:
[1] = target: Glutathione peroxidase 1 (Homo sapiens) (UniProt P07203); assay: Primary qHTS Assay for Inhibitors of Recombinant Selenoprotein Glutathione Peroxidase 1 (GPX1) (AID 1845191); settings: recombinant GPX1, GR-coupled NADPH fluorescence, 15 min; series mostly up to 27.7 µM; note: nearly all actives have a fitted effect of over 65% in size; for activity, negative = inhibition: % is set by controls: 0 for no effect and ±100 for the full control effect
Outline: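 GPX1 10 nM, GR 100 nM, GSH 1 mM, NADPH 0.5 mM, CHP 0.5 mM (final). 30-min cpd preincubation, RT. Ex340/Em450 read t=0, t=15 min.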

[2] = target: Phospholipid hydroperoxide glutathione peroxidase GPX4 (Homo sapiens) (UniProt P36969); assay: Primary qHTS Assay for Inhibitors of Recombinant Selenoprotein Glutathione Peroxidase 4 (GPX4) (AID 1845192); settings: recombinant GPX4, GR-coupled NADPH fluorescence, 15 min; series mostly up to 27.8 µM; note: nearly all actives have a fitted effect of over 65% in size; for activity change, negative = inhibition: % is set by controls: 0 for no effect and ±100 for the full control effect
Outline: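 qHTS, GR-coupled: GPX4 200 nM + cpd 30 min RT → GSH 1 mM, NADPH 0.5 mM, GR 100 nM → CHP 0.5 mM start; fluor 340/450 at t0 and t15 min; no-enzyme wells as control.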

[3] = target: Luciferin 4-monooxygenase (Photinus pyralis) (UniProt P08659); assay: Primary firefly luciferase (FLuc) qHTS assay for identification of artifact compounds. (AID 1845220); settings: purified firefly luciferase, luminescence, 5 min; series mostly up to 54.1 µM; note: nearly all actives have a fitted effect of over 60% in size;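 for activity change, negative = inhibition: plate controls were DMSO vehicle for no effect and no enzyme for full effect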
Outline: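 qHTS, 15 min compound preincubation with substrate (10 uM luciferin, 10 uM ATP) at RT, then 10 nM FLuc; 5 min; luminescence; % inhibition vs no-enzyme/DMSO controls, 4-parameter Hill fit.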

[4] = Primary fluorescence-based thiol-reactive (MSTI) qHTS assay for identification of artifact compounds. (AID 1845221); settings: MSTI thiol-reactivity probe, 1 h; series mostly up to 53.8 µM; note: nearly all actives have a fitted effect of over 65% in size; note: potency is the fitted concentration of half-maximal effect;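 for activity change, negative = thiol reactive: thiol-reactive compounds lower the probe fluorescence signal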
Outline: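 Probe: MSTI 4 uM, PBS pH 7.4, 2% DMSO. Incubation 1 h, RT, light-protected. Readout fluorescence 525/598 nm.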

[5] = test system: Nanoluciferase (engineered Oplophorus gracilirostris luciferase); assay: Primary Nanoluciferase (NLuc) qHTS assay for identification of artifact compounds. (AID 1845222); settings: NLuc-conditioned medium, Nano-Glo luminescence, 5 min; series mostly up to 54.1 µM
Outline: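 Luminescence read-out of secreted NLuc in S16 cell conditioned medium (1:55); compounds tested with 15 min RT preincubation, then Nano-Glo substrate 1:100, 5 min. % inhibition vs no-enzyme and DMSO controls, 4-parameter Hill fit.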

Glutathione peroxidase 1 (Homo sapiens), sequence (P07203 whole entry, looked up): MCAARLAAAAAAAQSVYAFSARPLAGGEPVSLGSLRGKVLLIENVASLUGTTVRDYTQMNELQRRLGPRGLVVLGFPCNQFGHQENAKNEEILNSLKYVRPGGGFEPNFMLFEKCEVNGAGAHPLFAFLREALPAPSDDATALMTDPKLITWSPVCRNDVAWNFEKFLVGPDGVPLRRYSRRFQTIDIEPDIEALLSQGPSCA
Phospholipid hydroperoxide glutathione peroxidase GPX4 (Homo sapiens), sequence (P36969 whole entry, looked up): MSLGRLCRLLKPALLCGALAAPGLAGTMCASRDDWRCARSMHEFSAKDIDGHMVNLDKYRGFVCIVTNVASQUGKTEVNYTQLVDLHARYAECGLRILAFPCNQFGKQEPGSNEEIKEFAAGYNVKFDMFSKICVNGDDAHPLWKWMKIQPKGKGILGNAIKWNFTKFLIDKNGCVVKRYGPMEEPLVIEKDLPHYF

Cc1ccc(C)c(S(=O)(=O)n2cnc3ccccc32)c1
inactive: Potency [1] | Potency [2] | Potency [3] | Potency [4] | Potency [5]

CC(=O)OCC1=CCC2C(C)(C)CCCC2(C)C12CCC(C)(CC(=O)O)O2 (stereo not given)
inactive: Potency [1] | Potency [2] | Potency [3] | Potency [4] | Potency [5]

COc1ccc(CCC(=O)c2c(O)cc(O[C@@H]3O[C@H](CO)[C@@H](O)[C@H](O)[C@H]3O[C@@H]3O[C@@H](C)[C@H](O)[C@@H](O)[C@H]3O)cc2O)cc1O
inactive: Potency [1] | Potency [2] | Potency [3] | Potency [4] | Potency [5]

COc1cc(O)cc(C)c1C(=O)O[C@H]1[C@@H](O)[C@@H](n2ccc(=O)[nH]c2=O)O[C@@H]1CO
inactive: Potency [1] | Potency [2] | Potency [3] | Potency [4] | Potency [5]

C[C@@H]1O[C@@H](O[C@H]2[C@H](O[C@H]3[C@H](O[C@H]4CC[C@@]5(C)C(CC[C@]6(C)C5CC=C5[C@@H]7CC(C)(C)C[C@@H](O)[C@]7(C)CC[C@]56C)C4(C)C)O[C@H](C(=O)O)[C@@H](O)[C@@H]3O)O[C@H](C(=O)O)[C@H](O)[C@@H]2O)[C@H](O)[C@H](O)[C@H]1O (stereo not given in full)
inactive: Potency [1] | Potency [2] | outcome [3] inactive [at 11.6 µM] | activity change, negative = thiol reactive [4] 56.2% [at 11.5 µM] | activity, negative = inhibition [5] 0.805% [at 11.6 µM]

O=C(Nc1ccn(Cc2c(F)cccc2C(F)(F)F)n1)c1c(F)cccc1F
inactive: Potency [1] | Potency [2] | outcome [3] inactive [at 11.6 µM] | activity change, negative = thiol reactive [4] 27.2% [at 11.5 µM] | activity, negative = inhibition [5] 3.13% [at 11.6 µM]

COc1cc(/C=C/C(=O)OC[C@H]2O[C@@H](OC3CC(C)=C(C(=O)O)C(C)(C)C3)[C@H](O)[C@@H](O)[C@@H]2O)cc(OC)c1O (stereo not given in full)
inactive: Potency [1] | Potency [2] | Potency [3] | Potency [5]
active: Potency [4] 3270 nM

CC1=CCC2C(C)(C)CCCC2(C)C1CC12OC1C(O)C(CO)=CC2O (stereo not given)
inactive: Potency [1] | Potency [2] | Potency [3] | Potency [4] | Potency [5]

CC(=O)OC1CC2(C)C(CCC(C)C23Cc2c(O)cc4c(c2O3)CNC4=O)C(C)(C)C1O (stereo not given)
inactive: Potency [1] | Potency [2] | Potency [3] | Potency [4] | Potency [5]

CNC(=O)c1ccc2c(c1)CCO[C@H]2CCN1CCN(c2ccc(C(N)=O)cc2)CC1
inactive: Potency [1] | Potency [2] | Potency [3] | Potency [4] | Potency [5]

COC1CC(O[C@H]2CC[C@@]3(C)C(=CC[C@]4(O)C3[C@H](O)[C@@H](O)[C@]3(C)[C@@H]([C@H](C)O)CC[C@@]34O)C2)OC(C)C1OC1CC(OC)C(OC2CC(OC)C(OC3OC(C)C(OC4OC(CO)C(O)C(O)C4O)C(OC)C3O)C(C)O2)C(C)O1 (stereo not given in full)
inactive: Potency [1] | Potency [2] | activity change, negative = inhibition [3] 1.06% [at 11.6 µM] | activity change, negative = thiol reactive [4] 43.2% [at 11.5 µM] | activity, negative = inhibition [5] 0% [at 11.6 µM]

CC[C@@H](Nc1c(Nc2cccc(C(=O)N(C)C)c2O)c(=O)c1=O)c1ccc(C)o1
inactive: Potency [1] | Potency [2] | Potency [3] | Potency [5]
active: Potency [4] 2380 nM

CC(O)C(O)/C=C/C=C/C(=O)O[C@@H]1C=C(C(=O)O)[C@](O)(CO)[C@@]2(C)CCCC(C)(C)[C@H]12 (stereo not given in full)
inactive: Potency [1] | Potency [2] | Potency [3] | Potency [4] | Potency [5]

CCOc1ccc(-c2nn3ncccc3c2-c2ccc(S(C)(=O)=O)cc2)cc1
inactive: Potency [1] | Potency [2] | Potency [3] | Potency [4] | Potency [5]
